Laboratory results reported in PubChem BioAssay AID1851 (National Center for Advancing Translational Sciences (NCATS), 2009).
Screen size: about 16,000 compounds; about 4,000 (25%) were called active. Inconclusive results (about 26%) are left out. The call rests on the fitted dose curve; in most records, active means well fitted curve in the direction sought with a large enough effect; inconclusive means small, poorly fitted or top-dose-only effect, or effect the other way; inactive means no such curve, though single readings can be large or run the other way. A selection follows.

Target: Cytochrome P450 2C9 (Homo sapiens) (UniProt P11712)
Sequence (P11712 whole entry, looked up): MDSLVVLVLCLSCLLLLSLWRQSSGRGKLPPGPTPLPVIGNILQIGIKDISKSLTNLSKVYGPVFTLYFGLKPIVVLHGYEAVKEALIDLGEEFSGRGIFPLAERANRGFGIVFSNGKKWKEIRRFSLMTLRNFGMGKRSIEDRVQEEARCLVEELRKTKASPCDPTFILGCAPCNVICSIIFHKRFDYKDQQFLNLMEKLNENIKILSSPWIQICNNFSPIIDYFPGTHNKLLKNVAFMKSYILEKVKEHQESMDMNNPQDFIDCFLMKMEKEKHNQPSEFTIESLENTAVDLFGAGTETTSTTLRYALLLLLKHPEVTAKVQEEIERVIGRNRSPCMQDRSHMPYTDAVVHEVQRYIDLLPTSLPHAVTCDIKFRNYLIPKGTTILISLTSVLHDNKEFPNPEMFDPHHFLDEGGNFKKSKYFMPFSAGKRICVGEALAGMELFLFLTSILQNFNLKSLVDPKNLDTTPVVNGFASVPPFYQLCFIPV
Assay: Cytochrome panel assay with activity outcomes
Conditions: recombinant CYP, pro-luciferin dealkylation, luminescence, p450-cyp2c9; series mostly up to 57.1 µM; activity, negative = inhibition: at the top concentration
Experimental: The P450 gene superfamily is involved in the metabolism and clearance of xenobiotics. This assay used various human CYP P450 isozymes to measure the dealkylation of various pro-luciferin substrates to luciferin. The luciferin is then measured by luminescence after the addition of a luciferase detection reagent. Pro-luciferin substrate concentration in the assay was equal to its KM for its CYP P450 isozyme. Inhibitors and some substrates limit the production of luciferin, and decrease measured luminescence.
NCGC Assay Protocol Summary:
1, Reagent, 2 uL, Isozyme and Pro-Luciferin
2, Library compounds, 23 nl, 40 uM to 0.24 nM dilution series
3, Controls, 23 nl, Isozyme specific inhibitor
4, Reagent, 2 uL, NADPH regeneration solution
5, Incubation time, 60 min, Isozyme specific temperature
6, Reagent, 4ul, Detection reagent
7, Incubation time, 20 min, Isozyme specific temperature
8, Detection, 1 sec, ViewLux luminescent read
The luciferase-based P450-GloTM Screening Systems were obtained from Promega (Madison, WI) for CYP 1A2 (V9770), CYP 2C9 (V9790), CYP2 C19 (V9880), CYP 2D6 (V9890), and CYP 3A4 Luciferin-PPXE (V9910) and were adapted for 1,536-well microplates and an automated protocol. The control compounds furafylline for 1A2 (F124), sulfaphenazole for CYP 2C9 (S0758), ketoconazole for CYP 2C19 (K1003), quinidine for 2D6 (Q3625), and ketoconazole for 3A4 (K1003) were purchased from Sigma Aldrich (St. Louis, MO). Recombinant P450 enzymes were obtained from baculovirus constructs expressed in insect cells (BD/Gentest).
Medium-binding white solid Kalypsys plates used. Mixtures kept on ice. 1A2: 10 nM 1A2, 100 uM Luc-ME, 100 mM KPO4; 2C9: 10 nM 2C9, 100 uM Luc-H, 25 mM KPO4; 2C19: 5 nM 2C19, 10 uM Luc-H EGE, 50 mM KPO4; 2D6: 5 nM 2D6, 30 uM Luc-ME EGE, 100 mM KPO4; 3A4: 10 nM, 25 uM Luc-PPXE. All amounts are reflected in their final concentration, working concentration is 2x.
NADPH regeneration solution: 1.3 mM NADP+, 3.3 mM glucose-6-phosphate, 3.3 mM MgCl2, 0.4 U/mL glucose-6-phosphate dehydrogenase for all isozymes, 200 mM KPO4 for 3A4. Mixture prepared at RT but kept on ice during automated run.
RT incubation in auxilliary plate hotel for 1A2, 2D6, and 3A4; 37C for 2C9 and 2C19.
Keywords: P450, CYP1A2, CYP2C19, CYP2C9, CYP2D6, CYP3A4, Luciferase, MLSMR, MLSCN, NIH Roadmap, qHTS, NCGC
On the % scale 0 is the no-effect control and ±100 the full control effect.

SMILES	AC50	activity, negative = inhibition
O=C(c1ccco1)N1CCC2(CCCN(C(c3ccccc3)c3ccccc3)C2)CC1	12.6 µM (active)	
Cc1nnc(-c2cccc(Br)c2)c2cn(-c3ccc(Br)cc3)nc12	2 µM (active)	
Cc1noc(C)c1-c1nc(NCCN2CCOCC2)c2ccccc2n1		1.01% [at 2.29 µM] (inactive)
CO[C@@H]1/C=C\CC(=O)N[C@@H](C)C(=O)OC[C@@H](OC)[C@H](C)CCCC(=O)OC[C@H]1C		-25.9% [at 11.4 µM] (inactive)
COc1ccc(C(Cl)=C(c2ccc(OC)cc2)c2ccc(OC)cc2)cc1		12.9% [at 25.6 µM] (inactive)
COCCN1CN=C(Nc2nc3ccccc3s2)NC1		-22.2% (inactive)
Nc1cccc(OCc2nc(N)nc(N)c2-c2ccc(Cl)cc2)c1		-4.32% [at 11.4 µM] (inactive)
CNc1ncnc2ccc(-c3cccc(NS(C)(=O)=O)c3)cc12		-18.3% [at 2.29 µM] (inactive)
Cc1cc(C)cc(C(=O)N(C)[C@H](Cc2ccc(-c3ccccc3)cc2)C(=O)N[C@@H](Cc2c[nH]c3ccccc23)C(=O)O)c1		-24.1% (inactive)
COC(=O)[C@@]1(Cc2ccccc2)[C@H]2c3cc(C(=O)N4CCCC4)n(Cc4nc5ccccc5[nH]4)c3C[C@H]2CN1C(=O)c1ccccc1	1 µM (active)	
O=C(NN=C1C2CC3CC(C2)CC1C3)c1ccncc1		-27.1% (inactive)
CC(C)NC(=O)N1CCCC2(CCN(C(=O)c3ccncc3)CC2)C1		17% (inactive)
O=C(Nc1ccc2c(c1)OCCO2)c1cc2sccc2n1Cc1ccc(F)cc1	3.55 µM (active)	
CCc1ccc(C(=O)COC(=O)C(Cc2ccccc2)NC(=O)C2CCC(C)CC2)cc1 (stereo not drawn)		-22.4% (inactive)
O=C(O)CC(O)C(=O)O (stereo not drawn)		-7.21% (inactive)
Cn1cc(-c2nc3cncnc3n(-c3ccccc3)c2=O)c2ccccc21		-9.34% (inactive)
O=C(CN1CCN(c2ncccn2)CC1)NCCC1=CCCCC1	3.55 µM (active)	
CC(=O)N1CCC2(CC1)CN(Cc1ccccc1)C2		17.2% (inactive)
O=C1C=C(Nc2nc(C(=O)O)cc(=O)[nH]2)c2ccccc2C1=O		8.04% [at 11.4 µM] (inactive)
CCCCC[C@H](CC(=O)NO)C(=O)N[C@@H](C(=O)N1CCC[C@H]1CO)C(C)C	inactive	
CCOC(=O)c1cc(-c2ccccc2)sc1NC(=O)C(C)(C)C		-29.5% (inactive)
COC(=O)[C@@]1(Cc2ccc(F)cc2)[C@H]2c3cc(C(=O)N4CCCC4)n(Cc4ccc(S(C)(=O)=O)cc4)c3C[C@H]2CN1C(=O)c1ccccc1	25.1 µM (active)	
O=C(Nc1c(C(=O)N2CCCCC2)cnn1-c1ccccc1)c1ccco1		-26.3% (inactive)
